Assay results as given in PubChem BioAssay AID652015 (National Center for Advancing Translational Sciences (NCATS), 2013).
Records with an inconclusive call do not appear. Activity calls are given as the source filed them. Calls follow the shape of the dose curve; as a rule, active = well fitted inhibition curve with a large enough effect; inconclusive = small, poorly fitted or top-dose-only effect; inactive = no such curve, though single readings can be large or run the other way.

target: Coelenterazine h 2-monooxygenase (Renilla reniformis) (UniProt P27652); assay: qHTS Assay for Inhibitors of Sea Pansy Luciferase from the GSK Published Protein Kinase Inhibitor Set; settings: purified Renilla luciferase, luminescence; series mostly up to 57.5 µM
How it was run: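 Purified R. reniformis luciferase (1 nM final) with 5 uM coelenterazine h in 50 mM Tris acetate pH 7.5, 100 uM NaCl, 0.01% Tween-20, 0.05% BSA. A titration, about 60 uM to 300 pM; luminescence read after about 2 min.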

Chain of Coelenterazine h 2-monooxygenase (Renilla reniformis) (P27652 whole entry, looked up): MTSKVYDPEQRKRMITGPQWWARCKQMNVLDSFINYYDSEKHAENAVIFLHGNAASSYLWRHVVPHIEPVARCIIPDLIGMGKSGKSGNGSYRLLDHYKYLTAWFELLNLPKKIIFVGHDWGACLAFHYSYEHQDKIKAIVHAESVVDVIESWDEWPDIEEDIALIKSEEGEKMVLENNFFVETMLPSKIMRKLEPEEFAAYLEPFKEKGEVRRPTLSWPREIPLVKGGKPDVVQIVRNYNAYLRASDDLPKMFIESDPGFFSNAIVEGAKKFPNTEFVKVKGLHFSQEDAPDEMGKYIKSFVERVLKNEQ

Potency, inactive:
CS(=O)(=O)CCNCc1nc(-c2ccc3ncnc(Nc4ccc(F)c(Cl)c4)c3c2)cs1, CN(C)CCOc1ccc(-c2cc(-c3ccc4c(c3)CCC4=NO)c(-c3ccncc3)o2)cc1, N#Cc1cccc(Nc2ncc(-c3ccccc3)o2)c1, c1ccc(Oc2ccc(Nc3ncc(-c4ccccc4)o3)cc2)cc1, c1cc(-c2cnn3nc(N4CCOCC4)ccc23)nc(NC2CC2)n1, COc1cc2ncn(-c3cc(OC(C)c4ccccc4Cl)c(C(N)=O)s3)c2cc1OC (configuration not stated), O=C(O)c1ccc(Oc2nccc(-c3c(-c4ccc(F)cc4)ncn3C3CCNCC3)n2)cc1, Nc1nonc1-c1nc2cnccc2n1C1CCCCC1, Nc1nc(-c2ccc(F)cc2)c(-c2ccc3ncccc3n2)s1, Cc1nnc(-c2ccc(C)c(-c3ccc(C(=O)NCc4ccc(Cl)cc4)cc3)c2)o1, NS(=O)(=O)c1ccc(-c2ccc3c(NC(=O)C4CC4)n[nH]c3c2)cc1, CCN(CC)S(=O)(=O)c1ccc(OC)c(Nc2ncc(-c3ccccc3)o2)c1, CNC(=O)c1sc(-n2cnc3cc(OC)c(OC)cc32)cc1OCc1ccccc1C(F)(F)F, Fc1ccc(Oc2nccc(-c3c(-c4ccc(F)cc4)ncn3C3CCNCC3)n2)cc1, CC(=O)Nc1cccc(C#Cc2cncnc2Nc2ccc(OCc3cccc(F)c3)c(Cl)c2)n1, COc1cc2ncnc(Nc3ccc4c(cnn4Cc4ccccc4)c3)c2cc1OC, c1ccc(-c2[nH]ncc2-c2ccnc(-c3ccc(OCCn4ccnc4)cc3)c2)nc1
